The list is not random: actives were taken first. Their share in the collection is about 9.2%.
SMN2 splice up: enhancers of SMN2 splice variant expression; HEK293 SMN2-luciferase splicing reporter, luminescence, 30-36 h; Potency, µM (highest dose often 46.1 µM), for the others: top-dose activity change, positive = activation, most hits filed as activators; actives 2.8% (n = 210,000); AID 1458; also: % of control where 0% means no effect; nearly all actives have a fitted effect of over 55% in size
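HEK293 cells carry an SMN2 minigene-luciferase reporter in which exon 7 inclusion puts luciferase in frame. Cells were seeded at 2000 cells/well, attached for 10-12 hours, then exposed to compounds for 30-36 hours at 37C before ONE-Glo luminescence.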
ELG1 genotox: inducers of genotoxicity in HEK293T ELG1-luciferase cells | HEK293T ELG1-luciferase reporter, luminescence, 16 h | AID 504466 | Potency, µM (doses to about 46 µM), for inactives: top-dose activity change, positive = activation, most hits filed as activators | actives 1.3% (n = 330,000); also: % of control where 0% means no effect; nearly all actives have a fitted effect of over 60% in size
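DMSO vehicle served as control against compound-treated ELG1-luciferase HEK293T cells; exposure lasted 16 hr at 37 °C and 5% CO2, followed by ONE-Glo luminescence detection after 30 min.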
NPC1 promoter act: activates the NPC1 promoter; Huh7 NPC1 promoter luciferase reporter, 24 h; actives 2.4% (n = 320,000); Potency, µM (series often up to 9.22 µM), without a hit: at the highest dose activation, most hits filed as activators; also: % of control where 0% means no effect; nearly all actives have a fitted effect of over 60% in size
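Huh7 reporter cells (NPC1 promoter driving luciferase) are dosed with compound for 24 h at 37 °C, 5% CO2; luciferase detection reagent is then added and luminescence measured after 10 min at ambient temperature.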
FLuc counter: inhibits or activates purified firefly luciferase, miR-21 counter-screen; P08659; purified FLuc, Km substrates, luminescence inhibition; Potency, µM (series often up to 57.5 µM), inactives show at the highest dose activity change, negative = inhibition, usual class: inhibitors; actives 6.9% (n = 360,000);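 also: plate controls were vehicle for no effect and reference inhibitor for full effect; nearly all actives have a fitted effect of over 55% in size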
Target sequence (P08659 whole entry, looked up): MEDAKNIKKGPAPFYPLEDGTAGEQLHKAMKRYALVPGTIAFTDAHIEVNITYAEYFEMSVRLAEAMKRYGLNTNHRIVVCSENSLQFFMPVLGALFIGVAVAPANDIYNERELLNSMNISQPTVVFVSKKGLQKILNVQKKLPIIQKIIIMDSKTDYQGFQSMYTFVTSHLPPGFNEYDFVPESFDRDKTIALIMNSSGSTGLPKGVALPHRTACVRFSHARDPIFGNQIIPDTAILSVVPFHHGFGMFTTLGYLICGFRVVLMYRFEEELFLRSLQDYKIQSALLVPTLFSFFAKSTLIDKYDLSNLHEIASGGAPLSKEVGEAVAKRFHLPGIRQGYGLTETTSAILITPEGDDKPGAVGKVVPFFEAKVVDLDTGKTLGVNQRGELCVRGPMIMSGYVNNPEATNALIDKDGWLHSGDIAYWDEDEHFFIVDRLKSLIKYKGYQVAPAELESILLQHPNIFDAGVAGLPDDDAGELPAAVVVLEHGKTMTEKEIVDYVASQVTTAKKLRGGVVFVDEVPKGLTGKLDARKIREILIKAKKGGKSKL
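Purified P. pyralis luciferase (10nM final) with 10uM D-luciferin and 10uM ATP (Km levels) in 50mM Tris acetate pH 7.5, 10mM Mg acetate, 0.01% Tween-20, 0.05% BSA; qHTS 6-point titration, ~60 µM downward; luminescence read.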
ELG1 DNA repair: ELG1-dependent DNA repair inhibition; HEK293T ELG1-luciferase reporter, luminescence, 16 h; DNA damage induced by 5-fluorouridine; Potency, µM (highest dose often 46.1 µM), for inactives: top-dose activity change, negative = inhibition, hits mostly inhibitors; actives 2.3% (n = 330,000); AID 504467; also: % is scaled to controls: 0 for no effect and ±100 for the full control effect; nearly all actives have a fitted effect of over 55% in size
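Cells (2,000 per well) received 5-fluorouridine plus test compound or DMSO and were incubated 16 hr at 37 °C, 5% CO2. Luciferase activity was read by luminescence 30 min after ONE-Glo addition; signal suppression marked inhibition of damage-induced ELG1 function.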
Rab9 prom act: activators of Rab9 promoter; Potency, µM (series often up to 9.22 µM), for the others: at the highest dose activation, negative = inhibition, hits mostly activators; AID 485297; actives 2.8% (n = 320,000); Huh7 Rab9 promoter-luciferase reporter, luminescence, 24 h; also: % of control where 0% means no effect; nearly all actives have a fitted effect of over 60% in size
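Luminescence from Amplite-detected luciferase (10 minutes, ambient) reports Rab9 promoter activation. Before that, stable Rab9-luciferase Huh7 cells (1500/well, reduced-serum OP-MEM I plus 10% FBS) were exposed to compound for 24 hours at 37C.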
The depositor's hits bear a star; ? = inconclusive; / = not tested or not shown. Calls follow the shape of the dose curve; as a rule, active = well fitted curve in the direction sought with a large enough effect; inconclusive = small, poorly fitted or top-dose-only effect, or another doubt; inactive = no such curve, though single readings can be large; an effect the other way counts as inactive or inconclusive. Potency is read from the fitted curve at half-maximal effect.

SMILES	SMN2 splice up	ELG1 genotox	NPC1 promoter act	FLuc counter	ELG1 DNA repair	Rab9 prom act
Cc1ccccc1CC(=O)Nc1ccc2c(C)cc(=O)oc2c1	/	3%	-2%	-1%	9%	-1%
O=C(C1=NN[C@@H]2C(=O)N(Cc3ccccc3)C(=O)[C@H]12)c1ccc([N+](=O)[O-])cc1	/	-4%	-5%	-2%	0%	-1%
O=C(NCCC1=CCCCC1)c1cc(-c2ccncc2)nc2ccccc12	-12%	-11%	-4%	3%	?	1%
COc1ccc(/C=C\C(=O)Oc2cccc(/C=N/NC(=O)Cc3ccc(OC)c(OC)c3)c2)cc1	13µM*	?	?	11µM*	?	?
Cc1cccc(Cn2c(SCc3ccc(C(=O)NCc4ccccc4F)cc3)nc3cccnc32)c1	/	/	/	-4%	/	/
FC(F)(F)C1=Nc2cccc3cccc(c23)N1	/	-2%	0%	?	12%	0%
Cc1cc(C(=O)CSc2nc3ccccc3o2)c(C)n1CC1CCCO1 (stereo unspecified)	-89%	2%	0.71µM*	1.3µM*	?	0.79µM*
CCOC(=O)NC(=O)COC(=O)CCCSc1nc2ccccc2s1	-6%	2%	-4%	?	1%	-4%
COc1cc(/C=N/NC(=O)c2cccc([N+](=O)[O-])c2)ccc1OCc1ccccc1	0%	-2%	-2%	10%	?	1%
N#C/C(=C\c1ccc(OCc2ccc(F)cc2)cc1)C(=O)Nc1cccc(C(=O)O)c1	/	?	6%	?	?	16%
Cn1nc(C(=O)Nc2nc3ccccc3[nH]2)c2ccccc2c1=O	14%	4%	13%	-17%	18%	?
COc1ccc(CCNc2nc3cc(OC)c(OC)cc3c3nc(-c4cccnc4)nn23)cc1OC	2%	/	/	-1%	/	/
NS(=O)(=O)c1ccc(NC(=O)COc2ncnc3c2cnn3-c2ccccc2)cc1	18%	1%	-3%	5%	?	-10%
Cc1cc(C)n(C(C)CC(=O)NCc2ccccc2C)n1 (stereo unspecified)	/	/	/	0%	/	/
CC(=O)Nc1nc2ccccc2n1CCOc1ccccc1Cl	-46%	-4%	-5%	-2%	?	-11%
COc1ccc(-c2noc(CCC(=O)N3CCN(c4cccc(F)c4)CC3)n2)cc1	/	-3%	/	/	?	/
CCC(C)Nc1ncnc2c1cnn2-c1ccc(F)cc1 (stereo unspecified)	/	/	/	6.7µM*	/	/
Cc1cc(-n2c(C)cc(C(=O)COc3ccccc3[N+](=O)[O-])c2C)no1	8%	6%	0%	?	-18%	-1%
O=C(OCC(=O)N1CCc2ccccc21)c1cccnc1Cl	2%	?	18%	11µM*	?	5%
O=C(O)/C=C\C(=O)NNC(=O)c1cc(-c2ccccc2)n[nH]1	/	-1%	-1%	11µM*	4%	3%
Cc1cc(/C=N/O)c(C)n1-c1ccc(Br)cc1	4%	1%	1%	-12%	21%	1%
Cc1ccc(C)c2[nH]c(=O)c(CN(Cc3ccco3)C(=O)Nc3ccccc3)cc12	-20%	-12%	2%	?	5.2µM*	-5%
Cc1nc(SC(C)C(=O)NCC2CCCO2)c2cc(-c3ccccc3)sc2n1 (stereo unspecified)	/	-10%	-2%	12µM*	?	30%
CN(C)S(=O)(=O)c1ccc(NC(=O)c2ccccn2)cc1	11µM*	?	2.5µM*	13µM*	?	1.6µM*
C=CCn1cccc(C(=O)Nc2ccc(OC)cc2OC)c1=O	-3%	3%	10%	?	5%	18%
COc1ccc(C(=O)Nc2ccc(NC(=O)c3ccco3)c(Cl)c2)cc1OC	-17%	0%	-3%	-3%	-24%	4%
COc1cccc(Nc2nnc(SCC(=O)N(CC(C)C)CC(C)C)s2)c1	/	-11%	-2%	11µM*	-22%	-15%
Cc1cccc(C2NC(=O)c3c(sc4c3CCN(C)C4)N2)c1O (stereo unspecified)	16µM*	/	/	24µM*	/	/

Screening data as filed in PubChem.
